Assay results as given in PubChem BioAssay (Tox21).
“And” between values parts separate entries of the source, which are not always exact repeats. Equal entries are not always repeated. Inconclusive results are not listed. A call without a number means that no potency is given here. Some structures have more than one record in an assay (separate samples or runs), and their calls can disagree. The source made the active and inactive calls. Unless noted, calls come from the whole dose curve; as a rule, active = well fitted curve in the direction sought with a large enough effect in the repeat runs; inconclusive = weak or mixed curves; inactive = no such curve, though single readings can be large; an effect the other way counts as inactive or inconclusive.

What was measured:
[1] = molecular target: Aryl hydrocarbon receptor (Homo sapiens) (UniProt P35869); test: qHTS assay to identify small molecule that activate the aryl hydrocarbon receptor (AhR) signaling pathway (AID 743085); note: nearly all actives have a fitted effect of over 15% in size; note: potency is the fitted concentration of half-maximal effect;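 for activation: HG2L7.5c1 human HepG2 liver cells with stably integrated DRE-driven firefly reporter; series mostly up to about 70 µM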
Sequence of Aryl hydrocarbon receptor (Homo sapiens) (P35869 whole entry, looked up): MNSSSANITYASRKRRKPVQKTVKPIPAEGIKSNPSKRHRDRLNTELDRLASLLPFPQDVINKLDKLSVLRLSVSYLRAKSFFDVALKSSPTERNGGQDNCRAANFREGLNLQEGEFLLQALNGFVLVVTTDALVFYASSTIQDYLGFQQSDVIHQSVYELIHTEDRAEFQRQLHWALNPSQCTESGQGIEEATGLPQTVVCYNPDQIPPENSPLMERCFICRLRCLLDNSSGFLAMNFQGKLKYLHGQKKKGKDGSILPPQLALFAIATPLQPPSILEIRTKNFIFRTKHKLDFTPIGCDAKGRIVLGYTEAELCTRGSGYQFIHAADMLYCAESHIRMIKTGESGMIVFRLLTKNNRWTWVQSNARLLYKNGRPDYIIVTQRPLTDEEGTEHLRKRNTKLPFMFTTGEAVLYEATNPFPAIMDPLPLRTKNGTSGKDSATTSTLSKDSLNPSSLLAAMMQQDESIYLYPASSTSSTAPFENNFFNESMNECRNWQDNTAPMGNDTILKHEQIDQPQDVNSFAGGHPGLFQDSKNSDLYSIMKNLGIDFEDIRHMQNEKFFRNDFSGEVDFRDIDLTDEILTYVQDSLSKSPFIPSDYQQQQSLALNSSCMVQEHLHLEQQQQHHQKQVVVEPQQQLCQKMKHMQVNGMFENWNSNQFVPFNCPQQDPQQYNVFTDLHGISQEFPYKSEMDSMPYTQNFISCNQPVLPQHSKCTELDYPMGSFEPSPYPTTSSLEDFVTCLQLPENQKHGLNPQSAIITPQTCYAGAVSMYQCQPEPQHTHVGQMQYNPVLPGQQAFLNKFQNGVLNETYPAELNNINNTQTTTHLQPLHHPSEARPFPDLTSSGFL
Method in brief: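 AhR agonist activity is inferred from enhanced light output of a DRE-controlled firefly luciferase reporter in HepG2 cells, measured with ONE-Glo following 24 h treatment at 37C.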

[2] = qHTS assay to identify small molecule that activate the aryl hydrocarbon receptor (AhR) signaling pathway - cell viability counter screen (AID 743086); note: nearly all actives have a fitted effect of over 45% in size; note: potency is the fitted concentration of half-maximal effect
Method in brief: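 HepG2-AhR-luc (HG2L7.5c1) cells, 4000/well, were preincubated 5 h at 37C, exposed to compound in qHTS format for 24 hr at 37C, then given CellTiter-Fluor for 30 min; viability was read as fluorescence in the reporter wells.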

[3] = molecular target: Peroxisome proliferator-activated receptor gamma (Homo sapiens) (UniProt P37231); test: qHTS assay to identify small molecule agonists of the peroxisome proliferator-activated receptor gamma (PPARg) signaling pathway (AID 743094; active = well fitted activation curve with a large enough effect in the signal ratio in the repeat runs, not every such curve was filed as active; the % refers to the signal ratio)
Sequence of Peroxisome proliferator-activated receptor gamma (Homo sapiens) (P37231 whole entry, looked up): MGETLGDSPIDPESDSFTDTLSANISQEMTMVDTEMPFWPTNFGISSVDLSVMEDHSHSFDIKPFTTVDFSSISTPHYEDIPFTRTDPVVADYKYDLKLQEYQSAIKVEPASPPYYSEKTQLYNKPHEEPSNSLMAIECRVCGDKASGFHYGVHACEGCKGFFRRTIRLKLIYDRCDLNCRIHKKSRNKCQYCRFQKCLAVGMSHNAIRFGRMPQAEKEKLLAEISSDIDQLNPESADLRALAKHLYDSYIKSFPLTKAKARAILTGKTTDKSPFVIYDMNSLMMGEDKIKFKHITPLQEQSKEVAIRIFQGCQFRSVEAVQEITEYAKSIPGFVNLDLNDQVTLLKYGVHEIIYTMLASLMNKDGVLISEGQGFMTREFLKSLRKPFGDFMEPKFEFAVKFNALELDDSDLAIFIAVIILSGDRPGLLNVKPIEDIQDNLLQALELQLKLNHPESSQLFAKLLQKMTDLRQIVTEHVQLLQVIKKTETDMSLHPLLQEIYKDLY
Method in brief: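 Cell-based bla reporter, HEK293H background, PPARg-driven UAS. Pre-incubation 5 h, 37C, 5% CO2. Compound 17 h, 37C. Substrate 1 h RT; fluorescence.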

[4] = qHTS assay to identify small molecule antagonists of the peroxisome proliferator-activated receptor gamma (PPARg) signaling pathway - cell viability counter screen (AID 743194); conditions: Potency: co-treated with 50 nM rosiglitazone; note: nearly all actives have a fitted effect of over 55% in size; note: potency is the fitted concentration of half-maximal effect
Method in brief: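 PPARg-UAS-bla HEK293H cells were plated, rested 5 h at 37 C, then treated with compounds plus rosiglitazone (50 nM final) for 17 h at 37 C; viability was then read by CellTiter-Glo luminescence after 30 min at room temperature.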

[5] = qHTS assay for small molecule agonists of the antioxidant response element (ARE) signaling pathway - cell viability counter screen (AID 743203; calls by dose curve; note: nearly all actives have a fitted effect of over 55% in size; note: potency is the fitted concentration of half-maximal effect)
Method in brief: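 Measured in the same wells as the beta-lactamase ARE reporter, this read-out is CellTiter-Glo luminescence from HepG2 ARE-bla cells given compounds for 16 hrs.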

[6] = qHTS assay for small molecule activators of the heat shock response signaling pathway - cell viability counter screen (AID 743209); note: nearly all actives have a fitted effect of over 50% in size; note: potency is the fitted concentration of half-maximal effect
Method in brief: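 Same-well multiplex: after 2.5 h room-temperature incubation with LiveBLAzer B/G substrate and fluorescence reading, CellTiter-Glo reagent was added to HSE-bla HeLa cells that had received compound for 5 h at 37 C; luminescence read after 30 min.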

[7] = qHTS assay for small molecule activators of the heat shock response signaling pathway (AID 743210; active = well fitted activation curve with a large enough effect in the signal ratio in the repeat runs, with a control signal flat, not every such curve was filed as active; the % refers to the signal ratio; note: series mostly up to about 63 µM)
Method in brief: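 Heat shock element–beta-lactamase HeLa reporter cells; qHTS with compounds for 5 h at 37 C; detection by FRET substrate fluorescence after 2.5 h at RT.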

[8] = qHTS assay to identify small molecule agonists of the peroxisome proliferator-activated receptor delta (PPARd) signaling pathway - cell viability counter screen (AID 743211); note: nearly all actives have a fitted effect of over 55% in size; note: potency is the fitted concentration of half-maximal effect
Method in brief: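 qHTS cell viability: PPARd-bla HEK293H; 17 h cpd, 37C; CellTiter-Glo, luminescence at 30 min RT.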

[9] = qHTS assay for small molecule agonists of the antioxidant response element (ARE) signaling pathway (AID 743202; active = well fitted activation curve with a large enough effect in the signal ratio in the repeat runs, not every such curve was filed as active; the % refers to the signal ratio)
Method in brief: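 Following a 16 h, 37 C exposure of reporter HepG2 cells (ARE-driven beta-lactamase, 2,000 cells/well) to compounds, FRET substrate was applied for 2 h at room temperature and fluorescence intensity recorded.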

Row | Structure (SMILES) | Potency [1] | Potency [2] | outcome [3] | Potency [4] | Potency [5] | Potency [6] | Potency [7] | Potency [8] | Potency [9]
1 | C=CC=O | inactive | inactive | inactive | inactive | inactive | inactive | inactive | inactive | –
2 | CN(C)C1CCCCC1 | inactive | inactive | inactive | – | inactive | inactive | – | inactive | inactive
3 | CNC(=O)Oc1ccccc1C(C)C | inactive | inactive | inactive | inactive | inactive | inactive | inactive | inactive | inactive
4 | CC(C)[C@]12CC(=O)[C@H](C)[C@H]1C2 | inactive | inactive | inactive | inactive | inactive | inactive | inactive | inactive | inactive
5 | ClC1=C(Cl)C2(Cl)C(CBr)CC1(Cl)C2(Cl)Cl (centres undefined) | inactive | inactive | inactive | – | 54.5 µM (active) and inactive | 54.9 µM (active) and inactive | inactive | inactive | inactive
6 | O=C1C2CC=CCC2C(=O)N1SC(Cl)(Cl)Cl (centres undefined) | inactive | inactive and 42.6 µM (active) | inactive | 3.83 µM (active) | inactive and 23.9 µM (active) | inactive | – | inactive and 10.8 µM (active) | –
7 | CCOC(=O)Nc1cccc(OC(=O)Nc2ccccc2)c1 | 54.5 µM (active) | inactive | inactive | – | inactive | inactive | inactive | inactive | inactive
8 | O=C(Cl)CCl | inactive | inactive | inactive | inactive | inactive | inactive | inactive | inactive | –
9 | CCSC(=O)Cl | inactive | inactive | inactive | inactive | inactive | inactive | – | inactive | –
10 | CCCN1CCC[C@@H]2Cc3[nH]ncc3C[C@H]21 | 9.44 µM (active) | inactive | inactive | – | inactive | inactive | inactive | inactive | inactive
